# Source: PubChem (National Center for Advancing Translational Sciences (NCATS))
# GCN5L2 inh = qHTS Assay for Inhibitors of GCN5L2; hit rate 0.21% among 390,000; Histone acetyltransferase KAT2A (Homo sapiens), Q92830; GCN5L2 HAT assay, ThioGlo1 CoA-SH fluorescence; Potency, µM (top dose mostly 58.9 µM), for inactives: top-dose activity change, negative = inhibition, hits mostly inhibitors; further: potency means the concentration at half of the fitted maximal effect; on the % scale 0 is the no-effect control and ±100 the full control effect
# Target sequence (Q92830 whole entry, looked up): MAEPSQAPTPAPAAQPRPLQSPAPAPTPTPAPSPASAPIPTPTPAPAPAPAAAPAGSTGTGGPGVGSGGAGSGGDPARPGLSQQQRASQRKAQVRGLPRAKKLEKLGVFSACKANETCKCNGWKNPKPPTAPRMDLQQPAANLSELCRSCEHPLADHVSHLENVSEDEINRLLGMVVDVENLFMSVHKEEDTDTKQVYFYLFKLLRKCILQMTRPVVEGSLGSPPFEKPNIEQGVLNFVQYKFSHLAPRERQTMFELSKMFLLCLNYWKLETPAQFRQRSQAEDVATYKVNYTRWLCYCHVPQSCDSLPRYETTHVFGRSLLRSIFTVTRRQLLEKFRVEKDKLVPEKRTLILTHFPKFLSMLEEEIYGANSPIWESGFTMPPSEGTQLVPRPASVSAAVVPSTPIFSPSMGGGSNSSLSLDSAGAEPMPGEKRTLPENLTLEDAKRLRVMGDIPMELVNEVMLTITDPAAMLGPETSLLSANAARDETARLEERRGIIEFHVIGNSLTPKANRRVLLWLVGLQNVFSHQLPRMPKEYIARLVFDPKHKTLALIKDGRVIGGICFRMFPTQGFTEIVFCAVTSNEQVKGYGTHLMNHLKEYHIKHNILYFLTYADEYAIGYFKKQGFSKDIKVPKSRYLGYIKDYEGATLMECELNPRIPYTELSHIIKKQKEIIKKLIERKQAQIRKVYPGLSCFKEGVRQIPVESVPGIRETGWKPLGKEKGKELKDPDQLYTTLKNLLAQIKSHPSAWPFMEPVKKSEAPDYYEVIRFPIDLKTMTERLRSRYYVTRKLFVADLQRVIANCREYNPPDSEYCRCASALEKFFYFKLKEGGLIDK
#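 GCN5L2 (20nM final) in 50mM HEPES, 0.1mM EDTA pH 7.5, 0.01% Tween-20 was preincubated 15 min at room temperature with compound, then given ThioGlo1 (50uM), H3(1-25) peptide (75uM) and acetyl-CoA (70uM); CoA-thiol fluorescence (Ex340/Em540) was read at 0 and 20 min.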
# PI5P4K alpha inh = qHTS for Inhibitors of phosphatidylinositol 5-phosphate 4-kinase (PI5P4K). hit rate 1.2% among 330,000. max response, %. PI5P4Kalpha enzyme, ADP-Glo luminescence, 60 min; active compounds read low. Phosphatidylinositol 5-phosphate 4-kinase type-2 alpha (Homo sapiens), P48426. AID 652105, 2013; active means max response of -50% or lower; inconclusive means between -30% and -50%; inactive means -30% or higher; further: value at the top dose of about 77 µM; on the % scale 0 is the no-effect control and ±100 the full control effect
#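 Quantitative HTS of the MLSMR library against PI5P4Kalpha with substrate. ATP added last at 5 microM final; room temperature, 60 minutes. Remaining ATP depleted, ADP converted and read as luminescence.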
# HP1b binding inh = HTS for Inhibitors of HP1-beta Chromodomain Interactions with Methylated Histone Tails; AID 540317, 2011; AlphaScreen HP1-beta / biotin-H3K9me3 peptide binding; Chromobox protein homolog 1 (Homo sapiens), P83916; hit rate 0.56% among 390,000; Potency, µM (top dose mostly 114 µM), inactives show at the highest dose activity change, negative = inhibition, hits mostly inhibitors; further: potency means the concentration at half of the fitted maximal effect; nearly all actives have a fitted effect of over 70% in size
#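 Compound inhibition of the preformed complex between 50 nM HP1-beta and 50 nM biotinylated H3K9me3 peptide was read by AlphaScreen. Buffer was PBS pH 7.4 with 0.01% Tween-20. Incubations ran 30 min at room temperature, with 10 ug/mL donor/acceptor beads.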
# BAZ2B inh = qHTS Assay for Inhibitors of BAZ2B | Bromodomain adjacent to zinc finger domain protein 2B (Homo sapiens), Q9UIF8 | AlphaScreen BAZ2B-H3K14Ac peptide displacement | Potency, µM (top dose mostly 114 µM), without a hit: at the highest dose activity change, negative = inhibition, most hits filed as inhibitors | hit rate 4.4% among 360,000; further: potency means the concentration at half of the fitted maximal effect; on the % scale 0 is the no-effect control and ±100 the full control effect; nearly all actives have a fitted effect of over 60% in size
#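 Compounds, titrated to a top concentration of 110 uM, were incubated 30 min at room temperature with preformed BAZ2B/acetyl-K14 H3 peptide complex (50 nM each). Proximity signal was measured by AlphaScreen after 20 min with beads.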
# PLK1 PBD block = qHTS for Inhibitors of PLK1-PDB (polo-like kinase 1 - polo-box domain): Primary Screen. Plk1 PBD binding of FITC phosphopeptide, fluorescence polarization. Potency, µM, inactives show max response, negative = inhibition, actives largely listed as inhibitors. hit rate 2.8% among 360,000. AID 720504, 2013; further: potency means the concentration at half of the fitted maximal effect; series mostly up to about 57 µM; on the % scale 0 is the no-effect control and ±100 the full control effect; nearly all actives have a fitted effect of over 65% in size
# JMJD2A Tudor = qHTS Assay for Inhibitors of JMJD2A-Tudor Domain. hit rate 4.4% among 390,000. Lysine-specific demethylase 4A (Homo sapiens), O75164. AlphaScreen JMJD2A-Tudor / H3K4me3 peptide binding. AID 504339, 2011. Potency, µM (series often up to 114 µM), inactives show at the top dose activity change, negative = inhibition, usual class: inhibitors; further: potency means the concentration at half of the fitted maximal effect; on the % scale 0 is the no-effect control and ±100 the full control effect; nearly all actives have a fitted effect of over 50% in size
# * = called active by the depositor; ? = inconclusive; . = not tested or not shown; [ ] = dose if it differs, or a comment. In the library only some 7% were active in any assay of this set; here they are far more common. Unless noted, the call rests on the fitted dose curve; in most records, active means well fitted curve in the direction sought with a large enough effect; inconclusive means small, poorly fitted or top-dose-only effect, or another doubt; inactive means no such curve, though single readings can be large; an effect the other way counts as inactive or inconclusive.
SMILES,GCN5L2 inh,PI5P4K alpha inh,HP1b binding inh,BAZ2B inh,PLK1 PBD block,JMJD2A Tudor
CCc1cc(-c2n[nH]c(=S)n2-c2ccccc2C)cs1,-1.9%,.,1.1%,-7.3%,-17.0%,35.5µM*
COc1ccccc1N=C1SCC(=O)N1c1ccccc1OC,-8.0%,-12.8,?,-3.5%,21.2µM*,-12.1%
C=CC(C)(C)c1[nH]c2ccccc2c1C1=C(O)C(=O)C(c2c[nH]c3c(CC=C(C)C)cccc23)=C(O)C1=O,15.8µM*,.,.,.,.,.
CC(=O)Nc1cccc(C(=O)OCC(=O)c2ccc(S(=O)(=O)N3CCCCC3)cc2)c1,-6.0%,-21.4,61.7%,-3.6%,-29.8%,-15.7%
CC1(C)Cc2c(sc(NC(=O)C(=O)NCCCN3CCOCC3)c2C#N)CO1,-1.4%,4.3,22.3%,-19.6%,11.9µM*,2.3%
CC(C)c1ccc(CN(C(=O)/C=C/c2ccco2)C2CCS(=O)(=O)C2)cc1 (centres undefined),-3.3%,-28.4,5.5%,-36.5%,?,?
O=C(CNC(=O)C(c1ccccc1)c1ccccc1)N/N=C/c1ccc(O)c([N+](=O)[O-])c1,0.5%,?,-8.4%,-36.6%,-6.2%,-26.8%
C=CCn1c(SCC(=O)Nc2ccccc2F)nc2ccccc2c1=O,-12.5%,-6.0,23.3%,-1.2%,-12.7%,-6.6%
COc1cccc(NC(=O)CSCc2cc(=O)n3nc(C4CC4)sc3n2)c1,5.0%,0.1,43.9%,-13.7%,-18.4%,-24.3%
O=C(c1ccccc1F)N1CCN(CC2CC3C=CC2C3)CC1 (centres undefined),1.6%,1.0,?,56.2µM*,-0.5%,3.98µM*
COc1ccc(C(OCC(O)CNCCc2ccccc2)c2ccc(OC)cc2)cc1 (centres undefined),-9.4%,-3.1,?,31.6µM*,-7.7%,3.55µM*
CCC(c1nnnn1-c1ccc2c(c1)OCCO2)N1CCN(Cc2c(F)cccc2Cl)CC1 (centres undefined),.,-0.8,.,.,-10.4%,.
O=C(Nc1ccccc1)c1sccc1Oc1ccc([N+](=O)[O-])cc1F,-12.8%,0.0,-8.5%,25.1µM*,-7.7%,?
Cc1cccc(C)c1NC(=O)CCCN1CC(C)OC(C)C1 (centres undefined),-9.7%,-0.4,49.1%,10.7%,-17.5%,2.3%[11.4 µM]
CCc1cc(C(=O)N2CCc3c([nH]c4ccccc34)C2c2ccc(OC)cc2F)no1 (centres undefined),-2.6%,-9.5,?,0.2%,23.8µM*,-27.8%[11.4 µM]
CCn1c(SC(=O)NC2CCCCC2)nnc1-c1cccs1,-8.3%,-6.8,22.4µM*,4.2%,2.67µM*,4.47µM*
CC(C)C(c1nnnn1Cc1ccc(F)cc1)N1CCN(c2ccc(O)cc2)CC1 (centres undefined),18.8%,-13.0,70.8µM*,-33.4%,-9.3%,39.8µM*
CCOc1ccc2nc(NC(=O)C(NS(=O)(=O)c3cccs3)C(C)C)sc2c1 (centres undefined),1.1%,.,19.1%,11.8%,-9.0%,-12.2%
COc1cccc2c1C1COC3C4CC(C(=O)O)C(C(C2)N13)N4C (centres undefined),.,-6.3,22.1%,.,0.7%,12.6µM*
CC(=O)C1=C(O)C(=O)N(c2ccc(S(N)(=O)=O)cc2)C1c1cccc([N+](=O)[O-])c1 (centres undefined),-9.7%,-10.5,20.2%,-25.9%,26.7µM*,-16.2%[11.4 µM]
COc1ccc(Nc2nc(N)nc(CN3CCC(C)CC3)n2)cc1,-2.0%,-10.5,7.4%,-32.8%,-4.8%,-23.3%
O=C(CCC1N=C2c3ccccc3N=C(SCc3ccccc3F)N2C1=O)NCc1ccc(F)cc1 (centres undefined),-4.0%,.,24.1%,-3.6%,.,-25.3%
